In PubChem BioAssay (NCI):
This is part of a sample that, as a whole, favours compounds with a hit. Of some 83,000 tested, about 20% had one in any assay.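 A percent growth of 40 corresponds to 60% growth inhibition; 0 means no net growth; -100 means all cells died. Active threshold: below 10.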 Active and inactive are the calls of the source.

Each compound was assayed on SR leukemia (assay: NCI-60 one-dose screen, 48 h (100 = growth as untreated, 0 = no growth, -100 = all killed)). Settings: 10 µM unless noted.
Method: Growth inhibition of the SR human tumor cell line is measured as a screen for anti-cancer activity. Cells are grown in 96 well plates and exposed to the test compound for 48 hours. Compounds are tested at a single concentration, which is 10^-5 M for most compounds. The reported endpoint is percent growth (GI% or GIPRCNT), where numbers from 0 - 100% represent growth inhibition, and numbers from -100% - 0 represent cell death. For example, a value of 40 represents 60% growth inhibition. A value of 0 means no net growth occurred over the course of the experiment. A value of -40 indicates 40% of cells at the beginning of the experiment died by the end of the experiment. A value of -100 means all cells are dead at the end of the experiment.
NCI-60 Human Tumor Cell Lines Screen was performed using the standard one-dose NCI protocol, which is described in more detail at https://dtp.cancer.gov/discovery_development/nci-60/default.htm.
Compounds with GIPRCNT values below 10 were considered active. Activity score was based on GIPRCNT using the following formula: […]
Score is 0 for GIPRCNT values of 100 or above, 50 for GIPRCNT values of 0, and 100 for GIPRCNT values of -100.

SMILES | growth
CN(CCCNC(=O)Cc1ccc2ccc3cccc4ccc1c2c34)CCCNc1cc(-c2ccc3ccccc3c2)nc2ccccc12 | -70.8% (active)
COc1ccc(Cn2cc(C(=O)N=Nc3c(O)[nH]c4c(C)cccc34)nn2)cc1 | 76.6% (inactive)
Cc1ccc(C(=O)Nc2cccc(C#Cc3cccc4[nH]nc(N)c34)c2)cc1C(F)(F)F | 69.3% (inactive)
CCCCCN(CCCCC)CC(O)c1cc(C)c2ccc3cc(C(C)C)ccc3c2c1 (stereo not given) | -12.9% (active)
C=CCn1c(SCC(=O)Nc2ccc(/C(C)=N/O)cc2)nnc1-c1cc(-c2ccc(S(N)(=O)=O)cc2)nc2ccccc12 | 56.7% (inactive)
O=C(Nc1cnc(Nc2ccc(N3CCOCC3)nc2)nc1Oc1ccc(C(F)(F)F)cc1)c1ccncc1 | 19.3% (inactive)
N#CC1CCc2c(c(-c3ccc4nc(N)sc4c3)nc3ccc4[nH]ncc4c23)C1 (stereo not given) | 9.04% (active)
COC(=O)c1cc(Br)ccc1O | 89.2% (inactive)
CC(=O)c1sc2sc(C(C)=O)c(C)c2c1C | 75.6% (inactive)
O=C(CN1CCCCCC1)Nc1nc2ccc(NCc3ccc(Cl)cc3)cc2s1 | 97.2% (inactive)
C=C(c1ccc(OC)c(/C=C/C(=O)c2ccc3c(c2)OCO3)c1)c1cc(OC)c(OC)c(OC)c1 | 6.41% (active)
COc1cccc(CNc2c3ccccc3nc3ccccc23)c1 | 8.36% (active)
CC1(C)CC(=O)c2c(nn(-c3ccc(Br)cc3)c2-c2cn(-c3ccccc3)nc2-c2cccnc2)C1 | 112% (inactive)
COc1cccc(-c2cc(-c3cccc(Cl)c3)c(C#N)c(=O)[nH]2)c1 | 45.5% (inactive)
CNC(=O)c1cc(Oc2ccc3c(c2)sc2nc(-c4ccc(OC)cc4)cn23)ccn1 | 38% (inactive)
Cc1nnc(-c2ccc3c(c2)nc(/C=C/c2ccccc2)n3C2CCCCC2)o1 | 46% (inactive)
CCCCNC(=O)Oc1ccc(/C(=C(/C)Cc2ccc(OC)cc2)c2ccc(OCCN3CCCCCC3)cc2)cc1 | -44.2% (active)
COc1ccc2cc(-c3ccnc4c(N=Nc5ccc(Cl)cc5)c(N)nn34)ccc2c1 | 95.2% (inactive)
CN(C)CCCC1(c2ccc(F)cc2)OCc2cc(-c3cc4ccccc4s3)ccc21 (stereo not given) | -15% (active)
Clc1ccccc1-c1cnn2cc(-c3ccccc3)cnc12 | 59.9% (inactive)

SMILES | growth
CN(C)c1ccc(-c2ccc3c(c2)c(-c2ccccc2)nc(=O)n3C)cn1 | 16.7% (inactive)
Cc1c2ccncc2c(C)c2c1c1cc(CO)ccc1n2C | -4.24% (active)
CCN(CC)c1ccc(CNc2cc(C)nc3ccccc23)cc1 | 50.5% (inactive)
CCOC(=O)c1cc(C(=O)c2cc(OC)c(OC)c(OC)c2)n2ccccc12 | 23.9% (inactive)
O=C(CI)NC(=O)NC(=O)NCc1ccccc1 | -5.93% (active)
CC/C=C\CCC/C=C1/C(=O)C=C[C@@H]1C/C=C\CCCC(=O)OC | 2.36% (active)
Fc1cccc(-c2ccc3c(c2)C2(CCNCC2)CN3)c1 | 110% (inactive)
CCOC(=O)c1c(C)nc2ccccc2c1/C=C/c1cccs1 | 68.6% (inactive)
COC(=O)c1nc(-c2ccccc2)oc1S(=O)(=O)NCC(c1ccc(Cl)cc1)N1CCOCC1 (stereo not given) | 1.88% (active)
COc1cc2nc3sc(C(=O)Nc4ccc(C(=O)OC(C)C)cc4)c(C(=O)Nc4ccc(Cl)cc4C)n3c(=O)c2cc1OC | 19.5% (inactive)
CC[N+]1(CC)CC[N+]2(CCCC(C)CC2)CC1 (stereo not given) | 106% (inactive)
CCN(CC)CCN1C(=O)c2cccc3c(/C=C/CN4C(=O)c5cccc6cccc(c56)C4=O)ccc(c23)C1=O | 38.6% (inactive)
CC1(C)C(N)=Nc2cc(OCCCN3Cc4ccccc4C3)c(OCC3CC3)cc21 | 32.4% (inactive)
COc1ccc(-c2nc(-c3cn(C)c4ncccc34)cs2)cc1 | 12.2% [100 µM] (inactive)
CCN1C(=O)N(CC)C2C1NN=c1s/c(=C3\C(=O)N(CCC(C)C)c4ccccc43)c(=O)n12 (stereo not given) | 16.7% (inactive)
N=c1c(S(=O)(=O)c2ccccc2)cc2c(=O)n3ccccc3nc2n1CC1CCCO1 (stereo not given) | 106% (inactive)
CCCn1cnc2c(c1=N)C(c1ccc(F)cc1)c1sc3c(F)cccc3c1O2 (stereo not given) | 28.8% (inactive)
CO[C@H](C(=O)[C@@H](O)[C@@H](C)O)[C@@H]1Cc2cc3cc(O[C@H]4C[C@@H](O[C@H]5C[C@@H](O)[C@H](O)C(C)O5)[C@H](O)C(C)(O)O4)cc(O)c3c(O)c2C(=O)[C@H]1O[C@H]1C[C@@H](O[C@H]2C[C@@H](O[C@H]3C[C@@H](OC)[C@H](O)C(C)O3)[C@@H](O)C(C)O2)[C@H](O)C(C)O1 (stereo not given in full) | 24% (inactive)
Nc1nc(NC(=O)Nc2ccc(C(=O)O)cc2)nn1-c1ccc(S(N)(=O)=O)cc1 | 99.5% (inactive)
COc1ccc(Oc2nc(Nc3ccc(N4CCOCC4)cc3)ncc2NC(=O)Nc2cc(OC)cc(OC)c2)cc1 | 50.7% (inactive)
